For the first experiment, the target named is SNX29. Put plainly: pooled miR-30 sensor sort-seq; sequence = guide strand. Conditions: shRNA.
Sequence TTGAGCACCTCGTTCTCTCTGG showed a sensor-assay potency score (higher = more potent) of -0.561.

TTCTGGAGCTGCTTTCTCCGTT: the sensor-assay potency score (higher = more potent) was -0.513.

With AACTTCTCCATCAACACTCCAA, the sensor-assay potency score (higher = more potent) came out at 0.0779.

The sequence TTTTATCCGGATGTAGACCTGA registered a sensor-assay potency score (higher = more potent) of 0.194.

As to TTTCTTTCGTAGGAGCTTGCGA, the sensor-assay potency score (higher = more potent) was -0.585.

TTCATCGTCTTTTATCCGGATG: the sensor-assay potency score (higher = more potent) was -0.658.

In turn, TTGGACTTTGAGCACCTCGTTC showed a sensor-assay potency score (higher = more potent) of -0.779.

Consider TTCTTCAGCAATTTCTCCCGGC, for which the sensor-assay potency score (higher = more potent) worked out at 0.0945.

For the sequence TTCTTTCGTAGGAGCTTGCGAG, the sensor-assay potency score (higher = more potent) was -0.569.

TAACTTGTGGTGCAAACTCCTG displayed a sensor-assay potency score (higher = more potent) of -1.57.

Sequence TACTTGTTTTGTAACTTGTGGT showed a sensor-assay potency score (higher = more potent) of 0.289.

The target of another experiment is SNX32. Described as above. Conditions: shRNA.
On to TTCGTGCATCGCAACTGTCTTC, for which the sensor-assay potency score (higher = more potent) was -0.785.

The sequence TGCGTCAGAAATCTCCACCTGT showed a sensor-assay potency score (higher = more potent) of 0.185.

Consider TAAGGAGCTGTCTCCCTGCAGA, for which the sensor-assay potency score (higher = more potent) is -1.06.

As to TACTCCAACAGGAAGGTCCTCT, the sensor-assay potency score (higher = more potent) is 0.509.

For the sequence TTGAACAGTGAATTTCACCTTG, the sensor-assay potency score (higher = more potent) is 0.337.

For the sequence TTCTGTAGCTTTTCCCTCGAAG, the sensor-assay potency score (higher = more potent) is -0.129.

The sequence TTTGAGCTCCAGCTCTGCCAGC returned a sensor-assay potency score (higher = more potent) of -1.19.

AATTTGAGGAAGCTCGTCCTTA: the sensor-assay potency score (higher = more potent) is -0.0375.

Turning to TTTCGAAAAGAGGAGACCCGGC, the sensor-assay potency score (higher = more potent) is -0.633.

In turn, TGAACAGTGAATTTCACCTTGT came in with a sensor-assay potency score (higher = more potent) of 0.317.

Regarding TTAGCTGGTTGACTTCCTGTGT, the sensor-assay potency score (higher = more potent) was 0.0166.

The record behind these values is the OligoGym collection.
Further: reference of the scale not given here.
